Source: PubChem (Sanford-Burnham Center for Chemical Genomics)
Shown are actives, neighbours in structure and some others; about 28% of the full set was active somewhere.
CYP2C19 inh: blocks human cytochrome P450 2C19; P33261; CYP2C19 Supersomes, luciferin-H EGE luminescence, 30 min; inhibition, % at 5 µM; 96,000 compounds, 21% hits; AID 778;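 active means CYP2C19 inhibition above a set limit at 5 µM in the primary screen, cut at about 50% in these data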;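 further: plate controls were negative control wells for no effect and 2.5 mM tranylcypromine positive control for full effect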
CYP2C19 act: increases human CYP2C19 enzyme activity; recombinant CYP2C19, luciferin-H EGE luminescence; hits give high values; 0 = fully inhibited enzyme, 1 = untreated enzyme; 96,000 tested, under 10 active; activation factor at 5 µM;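 active means activation factor of at least 2 at 5 µM in the primary screen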;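 further: 0 = wells with 2.5 mM tranylcypromine and 1 = vehicle-only wells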
CYP2C9 activ: CYP2C9 (human) activation; P11712; recombinant CYP2C9, luciferin-H conversion, luminescence; hits give high values; factor 1 = untreated enzyme, 0 = blocked; activation factor at 5 µM; 96,000 compounds, 1.4% hits;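 active means activation factor of 2 or more for CYP2C9 at a 5 µM dose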;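 further: 0 = sulfaphenazole-blocked wells and 1 = vehicle-only wells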
CYP2C9 inhib: inhibitors of human CYP2C9; P11712; CYP2C9 Supersomes, luciferin-H conversion, luminescence; inhibition, % at 5 µM; 96,000 compounds, 20% hits; AID 777;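 active means blocking of liver enzyme CYP2C9 beyond about 50% at 5 µM, limit read from the data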
CD11b adhes enh: enhancers of human CD11b/CD18 binding to fibrinogen | K562 CD11b/CD18 adhesion to fibrinogen, ATPlite luminescence | activation, % at 10 µM | 93,000 compounds, 0.07% hits | AID 1499;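 active means 10 µM primary screen giving 50% or more activity, confirmed by 40% or more on retest at that dose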
Target sequence (P05107 whole entry, looked up, other chains not shown): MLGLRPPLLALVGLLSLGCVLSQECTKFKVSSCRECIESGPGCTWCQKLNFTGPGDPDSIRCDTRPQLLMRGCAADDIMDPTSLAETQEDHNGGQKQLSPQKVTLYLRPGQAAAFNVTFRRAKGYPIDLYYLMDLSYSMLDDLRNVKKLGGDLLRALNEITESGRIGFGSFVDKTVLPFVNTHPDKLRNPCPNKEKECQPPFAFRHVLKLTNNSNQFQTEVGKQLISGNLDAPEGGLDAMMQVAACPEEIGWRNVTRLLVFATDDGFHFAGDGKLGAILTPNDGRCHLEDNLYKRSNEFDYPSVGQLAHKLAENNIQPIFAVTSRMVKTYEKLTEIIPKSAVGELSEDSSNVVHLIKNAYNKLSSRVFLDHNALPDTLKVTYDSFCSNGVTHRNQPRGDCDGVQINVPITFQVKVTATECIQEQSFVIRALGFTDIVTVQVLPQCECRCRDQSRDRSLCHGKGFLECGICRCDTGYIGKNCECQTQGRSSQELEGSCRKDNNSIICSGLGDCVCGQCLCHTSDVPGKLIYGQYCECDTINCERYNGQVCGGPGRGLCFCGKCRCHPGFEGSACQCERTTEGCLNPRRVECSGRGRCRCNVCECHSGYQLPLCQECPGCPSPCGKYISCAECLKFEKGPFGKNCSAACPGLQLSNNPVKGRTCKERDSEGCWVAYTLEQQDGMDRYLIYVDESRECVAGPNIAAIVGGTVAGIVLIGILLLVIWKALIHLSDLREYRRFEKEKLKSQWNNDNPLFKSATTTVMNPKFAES
CD11b adhes inh: inhibitors of human CD11b/CD18 binding to fibrinogen; P05107+P11215; K562 CD11b/CD18 adhesion to fibrinogen, ATPlite luminescence; Mn2+ added to activate the integrin; inhibition, % at 10 µM; 93,000 compounds, 0.54% hits;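 active means primary inhibition of 50% or more at 10 µM, then 40% or more on retest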
* hit, by the source's call; · = no result given.

SMILES	CYP2C19 inh	CYP2C19 act	CYP2C9 activ	CYP2C9 inhib	CD11b adhes enh	CD11b adhes inh
COc1cccc(NC(=O)C2CCN(Cc3cnn(-c4ccccc4)c3-n3cccc3)CC2)c1	18	0.8	0.3	67*	-4	6
CC(=O)c1cc(-c2nc3ccccc3n2C)n(C)c1	56*	0.4	0.3	73*	0	-2
Cc1cccc(C)c1OC1(c2ccccc2)OC(=O)c2ccccc21 (stereo not drawn)	82*	0.2	0.3	69*	·	·
NCc1ccc(-c2nc3ccccc3o2)cc1	98*	0	0.3	70*	0	-18
Cc1ccc(S(=O)(=O)CCC(=O)Nc2ccc3c(c2)OCO3)cc1	1	1	0.1	94*	·	·
O=C(CN(C(=O)c1ccco1)c1cccc(F)c1)NCc1ccc(F)cc1	78*	0.2	0.7	35	-2	13
O=C(c1ccccc1)c1ccccc1C(=O)N1CCCC1	3	1	0.9	10	1	1
Cn1cnnc1SCC(=O)c1cc2ccccc2oc1=O	0	1	0.8	15	-1	5
CC(=O)Nc1ccc2nc(SCC(=O)Nc3ccc(N4CCOCC4)c(Cl)c3)sc2c1	45	0.6	0.2	76*	·	·
CC(=O)n1nc(-c2cccc(C)c2)nc1SCC(=O)Nc1ccccc1	55*	0.4	0.4	61*	5	-37
CC(=O)Nc1cccc(-c2nnc(SCC(=O)n3c4c(c5ccccc53)CCCC4)n2C)c1	93*	0.1	1.1	-12	-3	5
CCOc1cc(CNCc2cccs2)cc(Br)c1OCC	73*	0.3	0.8	17	·	·
CCOC(=O)CCc1c(C)c2ccc(O)cc2oc1=O	26	0.7	1	-4	2	-9
CCOC(=O)c1ccccc1Oc1c(F)c(F)nc(NCCO)c1F	62*	0.4	0.5	51*	-5	48
O=C(O)CCc1nc(-c2ccccc2Cl)no1	-4	1	1.1	-12	-3	16
CCOC(=O)c1ccc(NC(=O)CSc2nc(SC)ns2)cc1	55*	0.5	0.4	60*	-14	88
COc1ccc(S(=O)(=O)Nc2ccc(S(=O)(=O)Nc3nc(C)cc(C)n3)cc2)cc1OC	-2	1	0.8	23	-2	6
Cc1ccc(C(=O)C2CCN(CC(=O)Nc3nc(C)cs3)CC2)cc1	48	0.5	0.1	90*	1	2
COc1cccc(-c2cn3nc4c(nc3n2)CCCC4)c1	96*	0	0.5	50*	1	36
COc1ccc2sc(N3C(=O)C4CC=C(C)CC4C3=O)nc2c1 (stereo not drawn)	61*	0.4	0.2	80*	2	-14
CC1CCCN(S(=O)(=O)c2ccc(NC(=O)CN3CCN(C)CC3)cc2)C1 (stereo not drawn)	-8	1.1	1	-2	-5	22
COCn1c(-c2cccc(Br)c2)nc2ccccc21	86*	0.1	0.3	69*	-9	-2
Cn1c(NC(=O)c2ccccc2)c(-c2cccs2)c(=O)c2ccccc21	-15	1.1	0.2	84*	8	3
O=C(CN1CCC(O)(c2ccc3c(c2)OCO3)CC1)N1CCOCC1	-4	1	1.7	-72	-1	-4
CCC1(c2ccccc2)NC(=O)N(Cc2ccc(C(=O)OC)cc2)C1=O (stereo not drawn)	·	·	·	·	0	19
SMILES	CYP2C19 inh	CYP2C19 act	CYP2C9 activ	CYP2C9 inhib	CD11b adhes enh	CD11b adhes inh
CCN(C(=O)c1coc(=O)c(Br)c1)c1ccc2c(c1)OCO2	59*	0.4	0.4	62*	1	-13
Cc1ccc2nc3c(cc(C(=O)NCCCn4ccnc4)n3C)c(=O)n2c1	89*	0.1	0.1	90*	0	0
O=C(CCCc1nc(-c2ccc(Cl)cc2)no1)Nc1cccnc1	52*	0.5	0.3	75*	-6	80
Cc1nc(S(=O)(=O)c2ccc(Cl)cc2Cl)nc2c1CCC2	26	0.7	1.4	-38	·	·
CCN(CC)c1ccc(C(=O)OCC(=O)N2CCN(c3ccccc3)CC2)cc1	7	0.9	0.9	6	-4	12
COc1ccc(OCc2n[nH]c(=S)o2)cc1	14	0.9	0.1	89*	-2	7
CC(NS(C)(=O)=O)C(c1cccs1)N1CCN(C)CC1 (stereo not drawn)	-2	1	1	-4	-2	3
CCOc1cccc(-c2cc(-c3n[nH]c(=S)n3CC)c3ccccc3n2)c1	24	0.8	0.7	32	0	13
CCOc1ccc(S(=O)(=O)Nc2ccccc2C(=O)N/N=C/c2c(OC)ccc3ccccc23)cc1	·	·	·	·	5	54
CCNC(=O)N(C(=O)NCC)n1c(C)nnc1C	-9	1.1	1.1	-9	0	-6
CCOC(=O)C1CCN(S(=O)(=O)c2ccc3[nH]c(=O)oc3c2)CC1	56*	0.4	1	-2	-3	9
CCOC(=O)c1cc2sc(C)cc2n1CC(=O)N(CC)CC	54*	0.5	1	-5	·	·
O=C(O)CCCCCN1C(=O)CSC1=S	6	0.9	0.8	17	-4	-8
Cc1cc(=O)n2nc(-c3ccc(C(F)(F)F)cc3)sc2n1	-27	1.3	1.1	-15	-2	14
CCC1/C(=N\O)CC(c2ccco2)NC1c1ccco1 (stereo not drawn)	4	1	1	-5	·	·
COc1ccc(S(=O)(=O)N2CCc3ccccc32)cc1C(=O)OCc1nnc(-c2ccccc2)o1	88*	0.1	0	99*	0	-4
Cc1ccccc1NC(=O)Nc1nc2ccc(S(C)(=O)=O)cc2s1	·	·	·	·	15	-5
CC(C)n1c(Nn2cnnc2)nc2ccccc21	-1	1	0.9	10	-1	-10
O=C(COc1ccccc1)N(Cc1ccccc1)c1nc(-c2ccccc2)cs1	2	1	0.8	22	-5	-4
COc1ccc(C(=O)N/N=c2\oc3ccccc3cc2C(=O)NCc2ccccc2)cc1	·	·	·	·	-2	-9
O=S(=O)(NC1CCCC1)c1ccc(S(=O)(=O)N2CCCN(Cc3ccccc3)C2)cc1	98*	0	0.1	95*	-4	4
CCOC(=O)CNc1c(-c2ccc(Cl)cc2)nc2cnccn12	89*	0.1	0.3	74*	-4	8
COc1ccc(-c2csc(N(Cc3ccccc3)C(=O)COc3ccc(Cl)cc3)n2)cc1	-15	1.1	1.1	-7	-6	-11
COc1ccc(OCC(=O)N2CCN(S(=O)(=O)c3ccc(Cl)cc3)CC2)cc1	-4	1	0.9	9	3	-1
CN(C)CC(C)(C)CNC(=O)C1CCN(Cc2ccccc2O)CC1	4	1	0.9	11	-1	2
